Results on 31 compounds are retold here after PubChem BioAssay (NCATS).

Several values for one entry are separate records, joined by “and”; a condition that tells them apart may be missing. Equal values may be shown once. Inconclusive results are not listed. Values without a mark were called inactive. Activity calls are given as the source filed them. The call rests on the fitted dose curve; in most records, active means well fitted inhibition curve with a large enough effect; inconclusive means small, poorly fitted or top-dose-only effect; inactive means flat fitted curve, though single readings scatter.

Holding throughout (test): Cytotoxic Profiling of Annotated Libraries Using Quantitative High-Throughput Screening (AID 1296008); further: nearly all actives have a fitted effect of over 60% in size
What all share (settings): Five cell lines viability, CellTiter-Glo ATP luminescence, 48-72 h; max response: active compounds read low

One assay deals with CRL-7250. The essentials: (§1)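 Compounds were pin-transferred onto cells and incubated 48 or 72 hr at 37 degree Celsius, 95% humidity. CellTiter-Glo was added, plates sat 10 min at room temperature, then ATP-coupled luminescence was imaged as the viability read-out.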
The next assay relates to HEK293. The procedure, abridged:
as §1

A further assay has as its system HaCat. The procedure, abridged:
as §1

For another assay, the system named is KB-3-1. The procedure, abridged:
as §1
On the % scale 0 is the no-effect control and ±100 the full control effect; potency means the concentration at half of the fitted maximal effect.

As to `O=C1CCC[C@@H]2[C@H]3CCCN4CCC[C@@H](CN12)[C@@H]34`, the max response in the assay on CRL-7250 is 0.603%; in the assay on HEK293, -4.12%; in the assay with HaCat, 3.98%; in the assay with KB-3-1, 2.17%.
Take `COc1cccc2c1[C@]13CCN(CC4CC4)[C@H](C2)[C@]1(OC)CCC(=O)C3`: the compound was called inactive in the assay with CRL-7250, in the assay with HEK293 and in the assay with HaCat. Besides, the max response with KB-3-1 is 7.72%.
As for `O=[N+]([O-])/N=C1\NCCN1Cc1ccc(Cl)nc1`, the max response in the assay on CRL-7250 is -0.312%; with HaCat it was -1.41%; with KB-3-1, 6.99% and -6.61%. In addition, the compound was classed as inactive in the assay with HEK293.
Turning to `CCC(=O)OC1CCC2C3CCC4=CC(=O)CC[C@@]4(C)C3CC[C@]12C` (some centres undefined), in the assay on CRL-7250, the max response was -4.7%. Further, the outcome with HEK293, with HaCat and in the assay with KB-3-1 was inactive.
Take `C1=C2CCCN[C@H]2[C@@H]2C[C@H]1[C@@H]1CCCCN1C2`: the max response in the assay with CRL-7250 was -2.39%; in the assay with HEK293 it was 0.094%; in the assay on KB-3-1 it was 9.36%. For the same compound, the compound was classed as inactive in the assay on HaCat.
On to `CC(=O)NCCc1c[nH]c2ccccc12`, for which the values for the max response in the assay with CRL-7250 and with HEK293 were -10.8% and -1.55%, respectively. The compound was classed as inactive in the assay on HaCat and in the assay on KB-3-1.
Regarding `CCOC(=O)c1cncn1[C@H](C)c1ccccc1`, the max response with CRL-7250 is 2.73%; in the assay with KB-3-1, 6.23%. Besides, the result with HEK293 and in the assay with HaCat was inactive.
For the compound `C[C@@H]1CC[C@H]2[C@@H](C)C(=O)O[C@@H]3O[C@@]4(C)CC[C@H]1[C@]32OO4`, the figures for the max response in the assay with CRL-7250, with HaCat and in the assay on KB-3-1 were -21.1%, -10.9% and -6.88%, respectively. For the same compound, in the assay on HEK293, the Potency was 1.66 µM (active).
As to `CC(C)N[C@@H]1CCn2c(=O)[nH]c3cccc(c32)[C@@H]1O`, the outcome with CRL-7250 was inactive. In addition, the max response in the assay with HEK293 was 2.71%; with HaCat, -2.4%; in the assay on KB-3-1, 6.91%.
Take `CC(O)CN1CCN(CC(=O)[O-])CCN(CC(=O)[O-])CCN(CC(=O)[O-])CC1.[Gd+3]` (centres undefined): the call in the assay on CRL-7250 was inactive. In addition, the max response was -21.1% in the assay with HEK293; -14.5% in the assay on HaCat; -2.15% and -0.0896% with KB-3-1.
Take `Oc1ccc2c3c1O[C@H]1c4[nH]c5c(c4C[C@@]4(O)[C@@H](C2)N(CC2CC2)CC[C@]314)C[C@@]1(O)[C@H]2Cc3ccc(O)c4c3[C@@]1(CCN2CC1CC1)[C@H]5O4`: the compound was called inactive in the assay on CRL-7250, in the assay on HEK293 and with KB-3-1. Also, in the assay with HaCat, the max response is -0.228%.
As to `COc1cc2cc(c1Cl)N(C)C(=O)C[C@H](OC(=O)C(C)C)[C@]1(C)O[C@H]1[C@H](C)[C@@H]1C[C@@](O)(NC(=O)O1)[C@H](OC)C=CC=C(C)C2`, the max response with CRL-7250 is -68.5%; in the assay with HEK293 it was -91.4%; in the assay with HaCat, -21.1%. The Potency in the assay with KB-3-1 is 332 nM (active).
In the case of `O=c1cccc2n1CC1CNC[C@H]2C1`, the max response was -0.274% with CRL-7250, -2.71% in the assay with HEK293 and -12.2% in the assay with HaCat. Moreover, the outcome with KB-3-1 was inactive.
On to `CCOCCOC(C)=O`, for which the max response with CRL-7250 was -13%; with HEK293, -1.29%; with HaCat, -11.2%; in the assay on KB-3-1, -19.2%.
With `O=S(=O)(O)C(F)(F)C(F)(F)C(F)(F)C(F)(F)F`, the results for the max response in the assay on CRL-7250, with HaCat and with KB-3-1 were -7.36%, 2.96% and -15.1%, respectively. In addition, in the assay with HEK293, the call was inactive.
`CC(Cc1ccc(O)cc1)NCC(O)c1cc(O)cc(O)c1` (centres undefined): the max response in the assay on CRL-7250 is 3.52%; in the assay with HEK293 it was -1.83%; with HaCat, -18.5%; in the assay on KB-3-1 it was 6.39%.
Consider `CCCCC(CC)COC(=O)c1ccccc1C(=O)OCC(CC)CCCC` (centres undefined), for which the results for the max response in the assay on CRL-7250 and in the assay on KB-3-1 were -5.66% and -15.4%, respectively. The result with HEK293 and with HaCat was inactive.
With `Clc1ccccc1C(c1ccccc1)(c1ccccc1)n1cccn1`, the outcome in the assay on CRL-7250 was inactive. Also, the max response was -5.51% in the assay with HEK293, -3.22% in the assay with HaCat and 9.15% in the assay with KB-3-1.
For `CC(=Cc1csc(C)n1)[C@@H]1C[C@H]2O[C@]2(C)CCC[C@H](C)[C@@H](O)[C@@H](C)C(=O)C(C)(C)[C@@H](O)CC(=O)O1`, the figures for the max response in the assay on CRL-7250, with HEK293 and in the assay with HaCat were -93.2%, -85.5% and -55%, respectively. For the same compound, the Potency in the assay with KB-3-1 is 0.1 nM (active).
For `C=CCON=C(C[C@H]1O[C@@H]2O[C@]3(C)CC[C@@H]4[C@H](C)CC[C@@H]([C@H]1C)[C@@]24OO3)[C@H]1O[C@@H]2O[C@]3(C)CC[C@H]4[C@H](C)CC[C@@H]([C@@H]1C)[C@@]24OO3`, the Potency is 935 nM (active) in the assay with CRL-7250, 0.235 µM (active) in the assay on HEK293, 2960 nM (active) in the assay on HaCat and 1320 nM (active) with KB-3-1.
Consider `C[C@@]12OC(=O)[C@]1([C@@H](O)[C@@H]1C=CCCC1)NC(=O)[C@H]2CCCl`, for which the Potency in the assay with CRL-7250 is 209 nM (active); in the assay on HEK293, 0.0743 µM (active); in the assay on HaCat, 16600 nM (active); with KB-3-1 it was 418 nM (active).
Turning to `CC[C@@H](C(N)=O)N1CCCC1=O`, the max response is 0.0308% in the assay with CRL-7250 and 6.38% with KB-3-1. Moreover, the call with HEK293 and with HaCat was inactive.
Regarding `COc1ccc2c(c1)[C@]13CCCCC1C(C2)N(C)CC3` (some centres undefined), the results for the max response in the assay with CRL-7250, with HaCat and in the assay with KB-3-1 were 4.77%, -2.03% and 9.18%, respectively. Also, the compound was called inactive with HEK293.
For the compound `CCN1C[C@]2(OC(=O)c3ccccc3NC(C)=O)CC[C@H](OC)[C@@]34[C@H]5CC6[C@@H](OC)C[C@](O)(C(C[C@@H]23)[C@@H]14)[C@@]5(O)[C@@H]6OC`, the outcome with CRL-7250, in the assay with HaCat and with KB-3-1 was inactive. In the assay with HEK293, the max response is -8.41%.
As for `c1cc2c(cc1[C@H]1OC[C@H]3[C@H]1CO[C@H]3c1ccc3c(c1)OCO3)OCO2`, the results for the max response with CRL-7250 and in the assay on KB-3-1 were -11.7% and 6.13%, respectively. For the same compound, the call in the assay on HEK293 and in the assay on HaCat was inactive.
Take `Nc1ccc(Cl)cc1`: the max response in the assay on CRL-7250 is -5.83%; with HEK293 it was 4.83%; in the assay with HaCat, -11.6%; with KB-3-1 it was -17.1%.
Consider `O=c1[nH]c2ccccc2n1C1CCN(Cc2ccc(-c3[nH]c4cc5ncnc5cc4nc3-c3ccccc3)cc2)CC1`, for which the compound was classed as inactive in the assay with CRL-7250 and in the assay with KB-3-1. The Potency with HEK293 is 18.7 µM (active). In the assay with HaCat, the max response was 0.8%.
As for `Oc1ccc2c3c1O[C@H]1[C@@H](O)C=C[C@H]4[C@@H](C2)NCC[C@@]341`, the max response with CRL-7250 was -20.7%; in the assay with HEK293, -17.4%; in the assay with HaCat, -5.53%; in the assay on KB-3-1, -5.17%.
As to `CC(C)(C)[C@]1(O)C[C@@H]2OC(=O)C[C@@]23C(=O)O[C@@H]2OC(=O)[C@H](O)C213` (some centres undefined), the max response in the assay on CRL-7250 is 2.16%. The call in the assay with HEK293, in the assay on HaCat and in the assay on KB-3-1 was inactive.
In the case of `Cc1nc(-c2ccc(-c3ccc(C(=O)N4CCc5cc6c(cc54)C4(CCN(C)CC4)CO6)cc3)c(C)c2)no1`, the values for the max response in the assay with CRL-7250, with HEK293 and in the assay with KB-3-1 were -11.3%, 4.59% and 2.18%, respectively. For the same compound, the compound was called inactive with HaCat.
As to `CCN1CCN(C(=O)Cc2ccc(Nc3ncc(F)c(Nc4ccc(C(=O)Nc5ccccc5Cl)cc4)n3)cc2)CC1`, the Potency in the assay with CRL-7250 was 26.4 µM (active) and 16.4 µM (active); in the assay on HEK293, 3.72 µM (active) and 2.59 µM (active); with HaCat, 8200 nM (active); in the assay on KB-3-1, 1840 nM (active).
